Source: PubChem
Only a selection was taken, and hits are over-represented in it overall.
Tgondii IFNg: inhibitors of Toxoplasma gondii growth with IFN-gamma; 3.8% of 69,000 active; AID 1259416; Toxoplasma gondii growth in IFN-gamma-treated host cells; stronger effect = lower value; activity change, negative = inhibition, % (no concentration beside the values); in the data active = activity change below about -70%, passing the limit was not always enough;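 note: host cells are HeLa cells infected with Toxoplasma gondii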
* hit, by the source's call; i = inactive; ! = not confirmed by another sample.

SMILES	Tgondii IFNg
Cc1ccc2c(c1)c1c3n2CCN=C3CCC1	-21
Cn1nc(CN2CCCCC2)c2c1CN(S(=O)(=O)c1cc(F)cc(F)c1)C2	-5
CC(C)NC(=O)[C@@H]1CCC[C@@]12CCN(Cc1cnn(C)c1)C2	2
CSc1ccc(NC(=O)N2CCC(c3nc(C(=O)N4CCCCC4)c(C)o3)CC2)cc1	-64
CCCCCCSc1ncc(C#N)c(N)n1	-5
Cc1cccc(-c2nc(CCNC(=O)c3ccco3)cs2)c1	497
O=C(O)Cn1c2c(c3ccccc31)CCC2	-92*
CCC(=O)OCC(=O)[C@@]1(OC(=O)CC)[C@@H](C)C[C@H]2[C@@H]3CCC4=CC(=O)C=C[C@]4(C)[C@@]3(F)[C@@H](O)C[C@@]21C	-1
O=C(CC1COCCN1)NCc1csc2ccc(Cl)cc12 (configuration not stated)	-10
CO[C@H]1CN(C)C(=O)c2ccc(NC(=O)c3nc4ccccc4s3)cc2OC[C@H](C)N(Cc2cccnc2)C[C@H]1C	-113*
CCC(CC)C(=O)Nc1c[nH]c(=O)[nH]c1=O	-7
CN(Cc1cc2n(n1)CCNC2)CC1(N2CCOCC2)CCCCC1	-7
CCOC(=O)c1c(N)n(-c2ccc(Cl)cc2)c2nc3ccccc3nc12	1
CSc1ncc(CN(Cc2sccc2C)CC(C)O)cn1 (configuration not stated)	40
NC1(C(=O)N2CCC(c3cc(-c4ccccc4Cl)n[nH]3)CC2)CCC1	-6
O=C(CSc1nc2ccccc2o1)Nc1nnc(SCc2ccccc2)s1	48
CCn1c(=O)c(-c2nc(-c3ccccc3OC)no2)c(O)c2cc(F)ccc21	-33
CCN(CC)S(=O)(=O)c1ccc2c(c1)N(Cc1nc(-c3ccccc3)oc1C)C(=O)CS2	-80*
CCC(CC)n1nc(C)cc1NC(=O)c1ccc(=O)[nH]c1	13
Cc1nn(CC(=O)NCCN2CCCCCC2)c(=O)c2nc(-c3ccccc3)sc12	22
NC(=NCCCCCCN=C(N)/N=C(\N)Nc1ccc(Cl)cc1)/N=C(\N)Nc1ccc(Cl)cc1	-82*
CN(C)C/C=C/C(=O)Nc1cc2c(Nc3ccc(F)c(Cl)c3)ncnc2cc1O[C@H]1CCOC1	-75*
C[C@@H]1CN([C@H](C)CO)S(=O)(=O)c2ccc(C#CC3(O)CCCC3)cc2O[C@@H]1CN(C)C(=O)Nc1cccc(F)c1	-99*
O=C(c1ccccc1F)N1CCc2c([nH]c3ccccc23)C1c1ccc(F)cc1 (configuration not stated)	281
COCCN1CCN(C(=O)NCc2cccnc2)Cc2cccnc21	1
SMILES	Tgondii IFNg
O=C(Nc1cccc(C(F)(F)F)c1)Nc1csc(Cc2ccsc2)n1	-93*
O=C(NC(=O)c1ccccc1)NC(F)(F)C(F)(F)C(F)(F)F	31
O=C(NCCc1csc(-c2ccc(F)cc2)n1)c1ccc(F)cc1	-79*
CN(C)C(=O)N1CCC2(CCC(C(=O)NCC3CC3)O2)CC1 (configuration not stated)	1
O=C(c1ccoc1)N1CCc2c(COCc3ccncc3)cncc2C1	95
O=C(CCC1Nc2c3ccccc3nc(=S)n2C1=O)NCc1ccccc1 (configuration not stated)	8
c1ccc(-c2[nH]ncc2-c2ccnc3ccccc23)nc1	-80*!
CCCCN(Cc1ccco1)C(=O)C1CCN(c2ncccn2)CC1	-11
Cc1onc(-c2c(F)cccc2Cl)c1C(=O)N[C@@H]1C(=O)N2[C@@H]1SC(C)(C)[C@@H]2C(=O)O	21
C[C@H]1CN([C@@H](C)CO)C(=O)CCCn2nncc2CO[C@@H]1CN(C)C(=O)Nc1ccccc1C(F)(F)F	-96*
Cc1cccc(Nc2nc(-c3nnc(-c4ccccc4)o3)nc3ccccc23)c1C	-7
C[C@H](CO)N1C[C@H](C)[C@H](CN(C)C(=O)c2ccccc2)Oc2cc(-c3cccc(C#N)c3)ccc2S1(=O)=O	-69
CN(Cc1ccccc1)C1CCN(S(=O)(=O)C2CC2)C(C(=O)O)C1 (configuration not stated)	4
Cc1nc(-c2ccc(F)cc2)sc1CCNC(=O)C(=O)Nc1ccc2c(c1)OCCO2	-40
Cc1cccc(C(=O)NCCc2csc(-c3ccccc3)n2)c1	152
Cc1cccc(-c2nc(C)c(CCNC(=O)C(=O)Nc3c(C)cccc3C)s2)c1	11
CNc1nc(-c2ccc(S(C)(=O)=O)cc2)nc2c1CCC2	-2
COc1ccc2c(c1)NC1(CCN(C(=O)Nc3ccccc3Cl)CC1)c1cccn1-2	331
CC(C)c1ccc(NC(=O)CN2C(=O)CCc3cc(S(=O)(=O)N4CCOCC4)ccc32)cc1	-18
